A number with no mark means an inactive call.
compound: C#CCNC(=O)CCSSCCC(=O)NCCc1ccc(C=O)c(C=O)c1; assay: lysine labeling ratio R10:1 (500 µM / 50 µM probe), SILAC-ABPP in living cells; higher = lower intrinsic lysine reactivity toward the probe, active = 2 or less; conditions: HeLa; probe concentrations 500 vs 50 µM
In short: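 R, given per lysine, is the filtered median high-probe/low-probe MS1 peptide ratio, with the median then taken across forward and reverse replicates. Cells were living SILAC light and heavy HeLa cells in PBS at room temperature, labelled with 50 µM or 500 µM of an alkyne-tagged, disulfide-linked lysine probe. The ceiling applied is 20.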

Sequence of UniProt Q9Y6N7 (Q9Y6N7 whole entry): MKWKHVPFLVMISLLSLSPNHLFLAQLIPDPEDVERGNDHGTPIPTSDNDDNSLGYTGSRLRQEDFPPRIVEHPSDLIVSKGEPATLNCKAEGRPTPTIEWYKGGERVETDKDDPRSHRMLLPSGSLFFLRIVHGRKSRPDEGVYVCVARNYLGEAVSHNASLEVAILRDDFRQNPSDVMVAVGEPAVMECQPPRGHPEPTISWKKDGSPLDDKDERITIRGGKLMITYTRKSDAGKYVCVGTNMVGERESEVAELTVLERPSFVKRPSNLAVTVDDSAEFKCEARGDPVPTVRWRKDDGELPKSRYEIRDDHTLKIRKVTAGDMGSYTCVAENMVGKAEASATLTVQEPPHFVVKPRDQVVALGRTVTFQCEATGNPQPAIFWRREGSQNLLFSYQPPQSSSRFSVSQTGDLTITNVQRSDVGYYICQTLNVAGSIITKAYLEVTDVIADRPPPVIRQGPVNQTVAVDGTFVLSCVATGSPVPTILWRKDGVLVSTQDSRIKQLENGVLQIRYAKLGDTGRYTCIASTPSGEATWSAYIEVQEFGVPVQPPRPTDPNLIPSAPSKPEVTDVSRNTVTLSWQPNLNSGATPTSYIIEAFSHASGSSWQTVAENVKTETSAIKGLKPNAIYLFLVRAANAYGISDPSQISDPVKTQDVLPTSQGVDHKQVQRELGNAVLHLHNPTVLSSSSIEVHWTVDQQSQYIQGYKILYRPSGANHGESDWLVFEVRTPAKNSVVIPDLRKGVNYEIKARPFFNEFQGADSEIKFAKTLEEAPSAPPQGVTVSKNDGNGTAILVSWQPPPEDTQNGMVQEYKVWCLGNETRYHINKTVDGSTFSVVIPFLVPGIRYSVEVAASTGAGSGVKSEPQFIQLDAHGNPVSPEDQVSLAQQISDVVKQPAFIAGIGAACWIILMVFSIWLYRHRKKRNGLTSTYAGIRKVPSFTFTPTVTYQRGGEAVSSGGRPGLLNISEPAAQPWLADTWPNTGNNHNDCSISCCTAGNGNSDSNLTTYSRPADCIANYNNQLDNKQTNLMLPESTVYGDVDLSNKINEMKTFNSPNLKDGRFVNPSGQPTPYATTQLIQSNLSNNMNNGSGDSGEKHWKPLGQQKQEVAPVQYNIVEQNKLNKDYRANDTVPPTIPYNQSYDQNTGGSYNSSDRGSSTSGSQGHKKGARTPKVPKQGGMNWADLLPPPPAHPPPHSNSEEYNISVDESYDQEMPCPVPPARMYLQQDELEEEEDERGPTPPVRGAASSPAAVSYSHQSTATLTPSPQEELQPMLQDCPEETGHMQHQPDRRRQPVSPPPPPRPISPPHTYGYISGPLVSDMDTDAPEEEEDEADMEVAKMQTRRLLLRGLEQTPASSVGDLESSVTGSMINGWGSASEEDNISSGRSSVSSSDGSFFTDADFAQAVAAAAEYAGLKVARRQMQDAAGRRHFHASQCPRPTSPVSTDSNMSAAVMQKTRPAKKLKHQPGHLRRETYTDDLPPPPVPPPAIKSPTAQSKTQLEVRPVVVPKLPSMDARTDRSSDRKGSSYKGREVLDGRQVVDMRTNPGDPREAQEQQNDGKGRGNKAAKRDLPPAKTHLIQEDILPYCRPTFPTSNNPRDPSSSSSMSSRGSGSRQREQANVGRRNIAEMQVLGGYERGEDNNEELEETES
Sequence of UniProt P54289 (P54289 whole entry): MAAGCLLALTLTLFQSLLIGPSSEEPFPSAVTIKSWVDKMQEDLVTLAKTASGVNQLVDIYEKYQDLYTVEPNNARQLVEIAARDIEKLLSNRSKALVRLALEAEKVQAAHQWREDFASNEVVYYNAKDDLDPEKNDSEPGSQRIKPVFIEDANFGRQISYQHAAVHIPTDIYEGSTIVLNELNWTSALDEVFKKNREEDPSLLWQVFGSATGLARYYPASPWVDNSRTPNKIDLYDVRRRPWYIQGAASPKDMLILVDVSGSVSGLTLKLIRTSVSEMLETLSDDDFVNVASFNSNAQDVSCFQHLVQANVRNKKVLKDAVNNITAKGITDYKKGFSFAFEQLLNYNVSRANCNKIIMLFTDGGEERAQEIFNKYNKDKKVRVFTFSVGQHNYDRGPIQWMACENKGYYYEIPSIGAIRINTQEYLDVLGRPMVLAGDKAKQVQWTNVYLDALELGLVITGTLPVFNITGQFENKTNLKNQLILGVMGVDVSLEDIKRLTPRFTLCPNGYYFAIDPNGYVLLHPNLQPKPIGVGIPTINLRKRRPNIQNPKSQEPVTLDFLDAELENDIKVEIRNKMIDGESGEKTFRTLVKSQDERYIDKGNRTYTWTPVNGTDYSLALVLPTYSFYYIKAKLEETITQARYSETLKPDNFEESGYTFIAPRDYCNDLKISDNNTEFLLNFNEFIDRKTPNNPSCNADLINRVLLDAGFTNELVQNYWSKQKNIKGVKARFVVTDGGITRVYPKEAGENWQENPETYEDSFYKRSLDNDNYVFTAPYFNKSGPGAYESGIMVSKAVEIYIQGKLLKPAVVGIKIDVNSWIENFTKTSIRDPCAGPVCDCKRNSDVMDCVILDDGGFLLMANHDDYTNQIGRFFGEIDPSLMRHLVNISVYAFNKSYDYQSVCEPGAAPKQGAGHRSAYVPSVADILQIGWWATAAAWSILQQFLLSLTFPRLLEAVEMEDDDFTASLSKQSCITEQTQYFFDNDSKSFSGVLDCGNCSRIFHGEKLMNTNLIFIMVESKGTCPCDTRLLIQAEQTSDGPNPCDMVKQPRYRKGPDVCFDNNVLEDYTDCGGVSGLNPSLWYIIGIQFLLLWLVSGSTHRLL
Sequence of UniProt P08648 (P08648 whole entry): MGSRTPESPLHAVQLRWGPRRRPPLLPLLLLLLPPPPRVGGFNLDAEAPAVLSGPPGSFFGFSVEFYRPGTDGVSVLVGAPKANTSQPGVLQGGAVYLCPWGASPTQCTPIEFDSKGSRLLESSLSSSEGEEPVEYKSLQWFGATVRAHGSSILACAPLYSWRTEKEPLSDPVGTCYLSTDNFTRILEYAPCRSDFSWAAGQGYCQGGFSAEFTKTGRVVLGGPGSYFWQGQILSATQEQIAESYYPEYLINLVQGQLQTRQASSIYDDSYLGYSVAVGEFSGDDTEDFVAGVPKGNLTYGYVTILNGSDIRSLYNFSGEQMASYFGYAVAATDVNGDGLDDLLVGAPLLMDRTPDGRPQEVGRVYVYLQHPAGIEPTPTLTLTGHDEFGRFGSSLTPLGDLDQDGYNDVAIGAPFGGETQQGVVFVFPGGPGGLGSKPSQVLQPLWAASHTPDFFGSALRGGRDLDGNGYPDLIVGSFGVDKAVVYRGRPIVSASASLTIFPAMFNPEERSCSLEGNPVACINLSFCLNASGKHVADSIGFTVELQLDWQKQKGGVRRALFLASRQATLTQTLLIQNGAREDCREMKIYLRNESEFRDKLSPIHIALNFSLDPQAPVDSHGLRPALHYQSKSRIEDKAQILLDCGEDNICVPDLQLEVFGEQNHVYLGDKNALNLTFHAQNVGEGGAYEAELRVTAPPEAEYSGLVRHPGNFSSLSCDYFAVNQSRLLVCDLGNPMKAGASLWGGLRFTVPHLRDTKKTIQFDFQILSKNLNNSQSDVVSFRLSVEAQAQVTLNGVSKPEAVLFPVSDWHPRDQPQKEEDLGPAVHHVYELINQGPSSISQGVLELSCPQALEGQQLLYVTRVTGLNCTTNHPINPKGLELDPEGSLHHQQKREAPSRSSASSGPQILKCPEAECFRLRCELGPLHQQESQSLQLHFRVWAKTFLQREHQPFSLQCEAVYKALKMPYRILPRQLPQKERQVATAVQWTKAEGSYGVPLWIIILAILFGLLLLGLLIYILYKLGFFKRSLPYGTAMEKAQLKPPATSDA
Sequence of UniProt P49773 (P49773 whole entry): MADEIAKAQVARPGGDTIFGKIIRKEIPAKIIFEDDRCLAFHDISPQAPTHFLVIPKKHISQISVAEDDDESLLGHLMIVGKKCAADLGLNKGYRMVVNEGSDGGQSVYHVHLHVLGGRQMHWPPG
Sequence of UniProt Q02818 (Q02818 whole entry): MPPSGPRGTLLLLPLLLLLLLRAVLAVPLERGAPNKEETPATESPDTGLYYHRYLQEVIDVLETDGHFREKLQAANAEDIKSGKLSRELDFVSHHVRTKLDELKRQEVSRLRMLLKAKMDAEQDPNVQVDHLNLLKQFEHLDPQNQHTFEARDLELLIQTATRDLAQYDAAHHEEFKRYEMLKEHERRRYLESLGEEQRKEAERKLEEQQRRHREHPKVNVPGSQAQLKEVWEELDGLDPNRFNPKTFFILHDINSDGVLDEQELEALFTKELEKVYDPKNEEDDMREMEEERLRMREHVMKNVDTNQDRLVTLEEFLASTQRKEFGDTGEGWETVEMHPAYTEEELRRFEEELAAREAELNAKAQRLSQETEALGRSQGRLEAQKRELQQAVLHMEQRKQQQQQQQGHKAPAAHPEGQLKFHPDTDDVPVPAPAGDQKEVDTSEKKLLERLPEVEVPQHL
Sequence of UniProt P00387 (P00387 whole entry): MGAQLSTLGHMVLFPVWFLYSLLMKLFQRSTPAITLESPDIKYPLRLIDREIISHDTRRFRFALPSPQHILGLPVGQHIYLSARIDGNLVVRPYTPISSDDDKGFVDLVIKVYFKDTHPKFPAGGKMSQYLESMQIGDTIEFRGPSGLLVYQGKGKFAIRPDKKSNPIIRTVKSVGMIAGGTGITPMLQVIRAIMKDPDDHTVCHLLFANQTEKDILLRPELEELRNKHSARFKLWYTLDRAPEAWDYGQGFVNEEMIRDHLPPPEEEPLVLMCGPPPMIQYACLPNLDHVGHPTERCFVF
Sequence of UniProt P05141 (P05141 whole entry): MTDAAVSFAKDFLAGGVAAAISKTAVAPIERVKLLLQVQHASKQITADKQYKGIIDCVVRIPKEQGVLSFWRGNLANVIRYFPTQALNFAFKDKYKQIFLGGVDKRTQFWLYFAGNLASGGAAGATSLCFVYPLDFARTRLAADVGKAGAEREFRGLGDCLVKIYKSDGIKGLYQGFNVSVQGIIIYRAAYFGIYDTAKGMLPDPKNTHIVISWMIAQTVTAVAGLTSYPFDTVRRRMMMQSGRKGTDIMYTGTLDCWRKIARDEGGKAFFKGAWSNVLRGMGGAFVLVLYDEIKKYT

| Target | lysine labeling ratio R10:1 |
| --- | --- |
| HSPA8 (lysine site: K328) (UniProt P11142) | 3.91 |
| FLNB (lysine site: K960) (UniProt O75369) | 1.54 (active) |
| CPNE1 (lysine site: K73) (UniProt Q99829) | 2.97 |
| NCL (lysine site: K467) (UniProt P19338) | 0.565 (active) |
| AGRN (lysine site: K1368) (UniProt O00468) | 1.88 (active) |
| SEMA3C (lysine site: K731) (UniProt Q99985) | 0.505 (active) |
| SEMA4D (lysine site: K219) (UniProt Q92854) | 2.27 |
| EEF2 (lysine site: K426) (UniProt P13639) | 3.49 |
| UniProt Q15149 (lysine site: K2339) | 4.2 |
| NUCB1 (lysine site: K302) (UniProt Q02818) | 2.22 |
| IGF2R (lysine site: K1873) (UniProt P11717) | 0.826 (active) |
| ROBO1 (lysine site: K297) (UniProt Q9Y6N7) | 3.3 |
| PPL (lysine site: K1151) (UniProt O60437) | 3.53 |
| GAPDH (lysine site: K194) (UniProt P04406) | 6.75 |
| CACNA2D1 (lysine site: K88) (UniProt P54289) | 1.78 (active) |
| FAT4 (lysine site: K1251) (UniProt Q6V0I7) | 1.62 (active) |
| FRAS1 (lysine site: K1164) (UniProt Q86XX4) | 1.34 (active) |
| UniProt P14618 (lysine site: K498) | 1.49 (active) |
| UniProt Q8N441 (lysine site: K154) | 1.13 (active) |
| EDIL3 (lysine site: K157) (UniProt O43854) | 3.03 |

| Target | lysine labeling ratio R10:1 |
| --- | --- |
| ITGAV (lysine site: K889) (UniProt P06756) | 1.08 (active) |
| ITGA5 (lysine site: K588) (UniProt P08648) | 1.72 (active) |
| PLXNA3 (lysine site: K622) (UniProt P51805) | 1.94 (active) |
| UniProt Q15149 (lysine site: K2154) | 1.47 (active) |
| UniProt P46781 (lysine site: K155) | 2.28 |
| CDH13 (lysine site: K161) (UniProt P55290) | 6.29 |
| UniProt P62249 (lysine site: K60) | 4.81 |
| SLC25A5 (lysine site: K105) (UniProt P05141) | 6.97 |
| SLC25A1 (lysine site: K160) (UniProt P53007) | 2.79 |
| HINT1 (lysine site: K30) (UniProt P49773) | 1.48 (active) |
| LRP1 (lysine site: K2653) (UniProt Q07954) | 1.54 (active) |
| DYNC1H1 (lysine site: K4171) (UniProt Q14204) | 2.12 |
| CACNA2D1 (lysine site: K586) (UniProt P54289) | 2.9 |
| L1CAM (lysine site: K56) (UniProt P32004) | 3.74 |
| PVR (lysine site: K144) (UniProt P15151) | 4.25 |
| ITGA5 (lysine site: K943) (UniProt P08648) | 2.54 |
| STOML2 (lysine site: K187) (UniProt Q9UJZ1) | 1.1 (active) |
| ROBO1 (lysine site: K232) (UniProt Q9Y6N7) | 5.29 |
| CYB5R3 (lysine site: K42) (UniProt P00387) | 3.81 |
| UniProt Q9UHN6 (lysine site: K278) | 3.15 |

From the supplement of paper PMC11001985
